Of roughly 7,900 targets only a part is listed; those with a hit were picked by preference. About 0.6% of all pairs of compound and target were hits.
Assays:
Test in all cases: log2 fold change, soluble protein after heating vs DMSO (PISA); higher = thermal stabilisation; K562 cells, 10 uM, 30 min; active = over 0.2 and 3.5 SD of the protein, either way, in both replicates (recomputed)
[1] = compound: CC(=O)c1cnc2ccc(-c3cc(Cl)c(O)c(Cl)c3)nc2c1N[C@H]1CC[C@H](CN(C)C)CC1
Procedure, shortened: (§1)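 K562 cells at 2×10^6 cells/mL were treated for 30 min with 10 μM compound, and aliquots were heated for 3 min over 48°C-58°C before pooling. Extraction used PBS with 0.5% NP-40 at 4°C, and soluble protein was the supernatant after 21,000xg for 90 min, measured by TMTpro 16plex LC-MS/MS with channel sums equalised. Thermal stability values, relative to control samples and from duplicates, are log2 fold changes.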

[2] = compound: CC(C)(O)CC(=O)NCCn1ccc2ncnc(Nc3ccc(Oc4cccc(C(F)(F)F)c4)c(Cl)c3)c21
Procedure, shortened: as §1

[3] = compound: CC(C)C1=C2N=C(C=C(N2N=C1)NCC3=CC=CC=C3)NCCCCCCN
Procedure, shortened: as §1

[4] = compound: CC1=C(C(CC(=O)N1)C2=CC=C(C=C2)C(F)(F)F)C(=O)NC3=C(C=C4C(=C3)C=NN4)F
Procedure, shortened: as §1

[5] = compound: CC1=C(C2=C(C=C1)C(=O)C3=CC=CC=C3N2CCCN)C
Procedure, shortened: as §1

[6] = compound: CC1=C(C=C(C=C1)NC(=O)C2=CC(=CC=C2)C(C)(C)C#N)NC3=CC4=C(C=C3)N=CN(C4=O)C
Procedure, shortened: as §1

[7] = compound: CC1=CC=C(C=C1)SC2=C3C=C(SC3=CN=C2)C(=O)N
Procedure, shortened: as §1

Nexturastat A = compound: CCCCN(Cc1ccc(C(=O)NO)cc1)C(=O)Nc1ccccc1 [Nexturastat A]
Procedure, shortened: as §1

[8] = compound: CCCS(=O)(=O)Nc1ccc(F)c(C(=O)c2c[nH]c3ncc(Cl)cc23)c1F
Procedure, shortened: as §1

givinostat = compound: CCN(CC)Cc1ccc2cc(COC(=O)Nc3ccc(C(=O)NO)cc3)ccc2c1 [givinostat]
Procedure, shortened: as §1

ibrutinib = compound: C=CC(=O)N1CCC[C@@H](n2nc(-c3ccc(Oc4ccccc4)cc3)c3c(N)ncnc32)C1 [ibrutinib]
Procedure, shortened: as §1

ralimetinib = compound: CC(C)(C)Cn1c(N)nc2ccc(-c3[nH]c(C(C)(C)C)nc3-c3ccc(F)cc3)nc21 [ralimetinib]
Procedure, shortened: as §1

[9] = compound: CC(C)C[C@@H](C=O)NC(=O)[C@H](CC(C)C)NC(=O)[C@H](CC(C)C)NC(=O)OCc1ccccc1
Procedure, shortened: as §1

[10] = compound: CC1=C(C=C(C=C1)NC(=O)C2=CC(=CC=C2)N(C)C)NC(=O)C3=CC=C(C=C3)O
Procedure, shortened: as §1

vemurafenib = compound: CCCS(=O)(=O)Nc1ccc(F)c(C(=O)c2c[nH]c3ncc(-c4ccc(Cl)cc4)cc23)c1F [vemurafenib]
Procedure, shortened: as §1

[11] = compound: CCCc1cc(C)[nH]c(=O)c1CNC(=O)c1cc(-c2ccnc(N3CCN(C)CC3)c2)cc2c1cnn2C(C)C
Procedure, shortened: as §1

barasertib = compound: CCN(CCCOc1ccc2c(Nc3cc(CC(=O)Nc4cccc(F)c4)[nH]n3)ncnc2c1)CCOP(=O)(O)O [barasertib]
Procedure, shortened: as §1

IRAK-1-4 Inhibitor I = compound: C1COCCN1CCN2C3=CC=CC=C3N=C2NC(=O)C4=CC(=CC=C4)[N+](=O)[O-] [IRAK-1-4 Inhibitor I]
Procedure, shortened: as §1

pinometostat = compound: CC(C)N(C[C@H]1O[C@@H](n2cnc3c(N)ncnc32)[C@H](O)[C@@H]1O)[C@H]1C[C@@H](CCc2nc3cc(C(C)(C)C)ccc3[nH]2)C1 [pinometostat]
Procedure, shortened: as §1

[12] = compound: CC1=NC(=CC=C1)C2=C(N=C(N2)C(C)(C)C)C3=CC4=NC=CN=C4C=C3
Procedure, shortened: as §1

Measured: log2 fold change

RICTOR isoform 3 (UniProt Q6R327)
Sequence of UniProt Q6R327 (Q6R327 whole entry, looked up): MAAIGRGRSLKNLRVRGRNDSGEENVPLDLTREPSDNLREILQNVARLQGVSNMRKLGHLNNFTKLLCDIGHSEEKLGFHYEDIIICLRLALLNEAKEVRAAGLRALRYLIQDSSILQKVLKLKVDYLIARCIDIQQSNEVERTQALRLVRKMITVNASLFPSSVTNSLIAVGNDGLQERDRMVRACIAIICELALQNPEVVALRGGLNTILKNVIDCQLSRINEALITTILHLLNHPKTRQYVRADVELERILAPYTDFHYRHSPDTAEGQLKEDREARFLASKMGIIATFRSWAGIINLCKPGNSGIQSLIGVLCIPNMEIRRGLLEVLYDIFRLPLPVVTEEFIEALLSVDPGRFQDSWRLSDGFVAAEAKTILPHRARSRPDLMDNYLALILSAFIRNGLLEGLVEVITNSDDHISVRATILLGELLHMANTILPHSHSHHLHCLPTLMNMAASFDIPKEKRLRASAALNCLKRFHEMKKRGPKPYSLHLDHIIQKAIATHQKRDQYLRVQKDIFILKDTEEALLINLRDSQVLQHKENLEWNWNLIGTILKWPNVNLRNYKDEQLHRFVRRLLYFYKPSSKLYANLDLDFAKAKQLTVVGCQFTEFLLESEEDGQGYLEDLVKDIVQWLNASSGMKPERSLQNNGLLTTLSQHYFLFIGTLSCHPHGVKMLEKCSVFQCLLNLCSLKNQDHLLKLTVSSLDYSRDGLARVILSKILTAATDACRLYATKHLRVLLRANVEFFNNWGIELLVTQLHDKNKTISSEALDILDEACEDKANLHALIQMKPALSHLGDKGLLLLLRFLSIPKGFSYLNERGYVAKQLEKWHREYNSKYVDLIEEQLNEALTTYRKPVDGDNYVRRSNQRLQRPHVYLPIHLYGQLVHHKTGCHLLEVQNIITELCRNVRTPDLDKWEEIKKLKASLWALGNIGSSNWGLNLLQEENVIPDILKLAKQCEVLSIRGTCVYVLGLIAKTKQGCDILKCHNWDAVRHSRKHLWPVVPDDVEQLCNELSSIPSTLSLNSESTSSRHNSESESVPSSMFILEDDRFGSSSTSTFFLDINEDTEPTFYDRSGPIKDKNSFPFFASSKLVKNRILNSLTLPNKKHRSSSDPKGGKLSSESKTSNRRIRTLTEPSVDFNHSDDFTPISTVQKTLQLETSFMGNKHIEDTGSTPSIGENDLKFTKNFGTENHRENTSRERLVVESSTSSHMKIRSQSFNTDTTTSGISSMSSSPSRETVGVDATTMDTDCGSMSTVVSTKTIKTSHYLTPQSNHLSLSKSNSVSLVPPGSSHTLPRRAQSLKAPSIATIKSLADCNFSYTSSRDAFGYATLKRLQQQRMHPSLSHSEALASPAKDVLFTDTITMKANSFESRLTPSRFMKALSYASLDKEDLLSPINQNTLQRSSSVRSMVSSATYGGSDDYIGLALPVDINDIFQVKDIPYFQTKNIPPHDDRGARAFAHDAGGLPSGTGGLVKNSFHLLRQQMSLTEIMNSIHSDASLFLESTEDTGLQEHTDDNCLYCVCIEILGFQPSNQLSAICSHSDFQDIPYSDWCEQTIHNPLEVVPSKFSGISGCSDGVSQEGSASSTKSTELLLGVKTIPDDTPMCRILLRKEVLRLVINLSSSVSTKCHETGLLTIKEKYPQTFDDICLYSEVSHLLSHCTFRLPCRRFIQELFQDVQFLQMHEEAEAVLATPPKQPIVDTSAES
inactive: [2] -0.084 | [3] -0.584 | [4] 0.07 | [5] -0.223 | [6] -0.09 | [7] 0.074 | Nexturastat A 0.25 | [8] 0.018 | givinostat -0.057
active: [1] 0.866

RRP36 (UniProt Q96EU6)
Sequence of UniProt Q96EU6 (Q96EU6 whole entry, looked up): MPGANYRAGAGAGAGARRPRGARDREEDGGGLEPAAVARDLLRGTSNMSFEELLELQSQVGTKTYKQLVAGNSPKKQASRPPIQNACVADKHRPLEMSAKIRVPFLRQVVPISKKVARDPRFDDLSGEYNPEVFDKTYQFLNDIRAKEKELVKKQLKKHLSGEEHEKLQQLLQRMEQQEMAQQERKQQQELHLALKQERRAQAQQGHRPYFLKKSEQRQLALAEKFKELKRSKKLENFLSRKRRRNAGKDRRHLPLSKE
inactive: ibrutinib 0.045 | [1] 0.122 | ralimetinib 0.083 | [2] 0 | [3] 0.044 | [9] 0.042 | [4] 0.021 | [6] 0.001 | [10] -0.168 | [7] -0.045 | Nexturastat A 0.24 | vemurafenib -0.117 | [8] 0.002 | [11] 0.136 | givinostat 0 | barasertib -0.218
active: [5] -0.785

RNF26 (UniProt Q9BY78)
Sequence of UniProt Q9BY78 (Q9BY78 whole entry, looked up): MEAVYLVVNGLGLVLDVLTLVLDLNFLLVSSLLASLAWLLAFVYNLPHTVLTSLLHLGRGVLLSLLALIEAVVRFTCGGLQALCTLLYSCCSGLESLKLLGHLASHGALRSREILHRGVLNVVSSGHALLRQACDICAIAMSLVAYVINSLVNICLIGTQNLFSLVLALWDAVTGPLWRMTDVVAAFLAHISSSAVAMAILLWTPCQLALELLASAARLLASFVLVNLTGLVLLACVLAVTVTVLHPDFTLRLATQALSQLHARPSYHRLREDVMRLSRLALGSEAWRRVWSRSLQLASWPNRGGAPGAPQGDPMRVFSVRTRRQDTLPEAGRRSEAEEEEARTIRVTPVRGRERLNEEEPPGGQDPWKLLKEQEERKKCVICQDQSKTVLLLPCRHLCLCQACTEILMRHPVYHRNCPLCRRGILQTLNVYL
inactive: ibrutinib -0.033 | ralimetinib 0.095 | [9] 0.281 | [10] 0.012 | vemurafenib 0.281 | barasertib 0.124

SAP30 (UniProt O75446)
Sequence of UniProt O75446 (O75446 whole entry, looked up): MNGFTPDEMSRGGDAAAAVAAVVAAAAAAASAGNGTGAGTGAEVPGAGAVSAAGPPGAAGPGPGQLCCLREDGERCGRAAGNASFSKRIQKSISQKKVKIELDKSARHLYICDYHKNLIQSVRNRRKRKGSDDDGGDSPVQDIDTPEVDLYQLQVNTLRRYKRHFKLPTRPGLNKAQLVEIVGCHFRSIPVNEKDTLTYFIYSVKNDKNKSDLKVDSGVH
inactive: IRAK-1-4 Inhibitor I 0.018 | [1] 0.085 | [2] 0.151 | [3] 0.111 | pinometostat 0.111 | [4] 0.041 | [6] -0.292 | [7] -0.078 | [12] -0.164 | Nexturastat A 0.025 | vemurafenib 0.04 | [8] -0.157 | [11] 0.037 | givinostat 0.019
